# Results from PubChem BioAssay (NCI).
# Compounds without any hit were thinned out: in the full panel of roughly 79,000, 15% have a hit. A number with no mark means an inactive call. Activity calls are given as the source filed them. Cut-off read from the data, not from the text of the source: active = growth inhibition above about 70%; inactive = the rest.
# Test: NCI Yeast Anticancer Drug Screen. Data for the rad52 strain (AID 147);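 note: 0% = growth of vehicle-treated control cultures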
# Conditions: S. cerevisiae rad52 mutant growth inhibition; at 33.0 µM; active compounds read high
# How it was run: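 Vehicle-treated cultures served as the reference for growth inhibition of compound-exposed yeast bearing a DNA repair mutation.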
row,SMILES,growth inhibition
1,COc1ccc2nc3cccc([N+](=O)[O-])c3c(NCCNCCN(C)C)c2c1,-4%
2,Cc1cccc(/C=N/NC(=S)NC2CCCCC2)n1,9%
3,COC(=O)C(=O)c1c(-c2ccc(Cl)c(Cl)c2)[nH]c2[nH]n(-c3ccccc3)c(=O)c2c1=O,55%
4,c1ccc([P+](CCN2Cc3ccccc3C2)(c2ccccc2)c2ccccc2)cc1,64%
5,Cc1cc(C)c2[s+]snc2c1,29%
6,CC(C)(Br)C(=O)/C=C/c1ccccc1,73% (active)
7,Cc1ccc(S(=O)(=O)NC(=O)C2C(=O)CC3(CCCCC3)CC2=O)cc1,7%
8,NC(=S)N1N=C2c3ccccc3CC[C@H]2[C@@H]1c1ccc(Cl)cc1,48%
9,O=[N+]([O-])/C=C/c1cc2ccc3ccccc3c2[nH]1,88% (active)
10,O=C1C(=C2CCCC2)CCC1CN1CCCCC1 (configuration not stated),64%
11,OC(CC(O)(C(F)(F)F)C(F)(F)F)c1ccc(C(O)CC(O)(C(F)(F)F)C(F)(F)F)cc1 (configuration not stated),99% (active)
12,COc1cc2c(cc1OC)[C@@H](Nc1ccc(C#N)cc1)C1COC(=O)[C@@H]1C2c1cc(OC)c(O)c(OC)c1 (some centres not stated),91% (active)
13,O=c1cccccc1[O-].O=c1cccccc1[O-].O=c1cccccc1[O-].[Eu+3],97% (active)
14,O=C1c2ccccc2C(=O)c2sc(Nc3ccccc3Cl)nc21,99% (active)
15,NC(CCCCCCCCCCCCC(N)C(=O)c1ccccc1)C(=O)c1ccccc1 (configuration not stated),92% (active)
16,CC1=C(C)C(=O)C2=C(OCCO2)C1=O,23%
17,c1ccc(-c2cc(C3CO3)c3ccccc3n2)cc1 (configuration not stated),70% (active)
18,S=C1C(=Nc2ccccc2)N(c2ccccc2)/C(=N\c2ccccn2)N1c1ccccc1,99% (active)

row,SMILES,growth inhibition
1,CCC(OC(C)=O)C1CC(C(C)C)CCC1C (configuration not stated),-73%
2,CC(C)=CCc1c2c(c(O)c3c(=O)c(-c4ccc(O)c(O)c4)coc13)C=CC(C)(C)O2,93% (active)
3,O=C(NC(N1CCN(c2cc3c(cc2F)c(=O)c(C(=O)O)cn3C2CC2)CC1)(C(F)(F)F)C(F)(F)F)c1ccccc1,90% (active)
4,Fc1cc(F)c(F)c(S)c1F,29%
5,COc1ccc2cc3c4cc5c(cc4cc[n+]3cc2c1OC)OCO5,94% (active)
6,CCCCCCCCNCCCCCCCC,99% (active)
7,Nc1cc(Cl)ccc1Nc1ccccc1,-18%
8,O=C(/C(=C/c1ccc(O)cc1)c1ccccc1)c1ccccc1,99% (active)
9,O=Cc1ccccc1C=O,4%
10,C1=CCN([B-](c2ccccc2)[C+]2CCCCC2)C=C1,58%
11,CC/C(=C(\c1ccccc1)c1ccc(OCC[N+](C)(C)C)cc1)c1ccccc1,99% (active)
12,O=S(=O)(c1cccc(C(F)(F)F)c1)N1c2ccccc2-n2cccc2C1c1cccnc1 (configuration not stated),95% (active)
13,Nc1ccc2c(c1)C(=O)c1c(F)cccc1-2,69%
14,CN(C)/C(=N/C(=S)Nc1ccccc1)SCc1ccccc1,6%
15,CCN(CC)C(=S)N/N=C(\C)c1ccccc1O,96% (active)
16,CC(C)OC(=O)NNc1cc(Cl)ccc1Cl,38%
17,CC(C)CCC[C@@H](C)[C@H]1CC[C@H]2[C@@H]3CC[C@H]4C[C@H](N)CC[C@]4(C)[C@H]3CC[C@]12C,-7%
18,O=C1c2ccccc2-c2ccc(N=Cc3ccccc3)cc21,68%

# Same assay, conditions: S. cerevisiae rad52 mutant growth inhibition; at 100.0 µM; active compounds read high
row,SMILES,growth inhibition
1,COc1ccc2nc3cccc([N+](=O)[O-])c3c(NCCNCCN(C)C)c2c1,2%
2,Cc1cccc(/C=N/NC(=S)NC2CCCCC2)n1,6%
3,COC(=O)C(=O)c1c(-c2ccc(Cl)c(Cl)c2)[nH]c2[nH]n(-c3ccccc3)c(=O)c2c1=O,61%
4,c1ccc([P+](CCN2Cc3ccccc3C2)(c2ccccc2)c2ccccc2)cc1,95% (active)
5,Cc1cc(C)c2[s+]snc2c1,54%
6,CC(C)(Br)C(=O)/C=C/c1ccccc1,91% (active)
7,Cc1ccc(S(=O)(=O)NC(=O)C2C(=O)CC3(CCCCC3)CC2=O)cc1,36%
8,NC(=S)N1N=C2c3ccccc3CC[C@H]2[C@@H]1c1ccc(Cl)cc1,88% (active)
9,O=[N+]([O-])/C=C/c1cc2ccc3ccccc3c2[nH]1,88% (active)
10,O=C1C(=C2CCCC2)CCC1CN1CCCCC1 (configuration not stated),96% (active)
11,OC(CC(O)(C(F)(F)F)C(F)(F)F)c1ccc(C(O)CC(O)(C(F)(F)F)C(F)(F)F)cc1 (configuration not stated),99% (active)
12,COc1cc2c(cc1OC)[C@@H](Nc1ccc(C#N)cc1)C1COC(=O)[C@@H]1C2c1cc(OC)c(O)c(OC)c1 (some centres not stated),93% (active)
13,O=c1cccccc1[O-].O=c1cccccc1[O-].O=c1cccccc1[O-].[Eu+3],97% (active)
14,O=C1c2ccccc2C(=O)c2sc(Nc3ccccc3Cl)nc21,98% (active)
15,NC(CCCCCCCCCCCCC(N)C(=O)c1ccccc1)C(=O)c1ccccc1 (configuration not stated),96% (active)
16,CC1=C(C)C(=O)C2=C(OCCO2)C1=O,82% (active)
17,c1ccc(-c2cc(C3CO3)c3ccccc3n2)cc1 (configuration not stated),98% (active)
18,S=C1C(=Nc2ccccc2)N(c2ccccc2)/C(=N\c2ccccn2)N1c1ccccc1,93% (active)

row,SMILES,growth inhibition
1,CCC(OC(C)=O)C1CC(C(C)C)CCC1C (configuration not stated),22%
2,CC(C)=CCc1c2c(c(O)c3c(=O)c(-c4ccc(O)c(O)c4)coc13)C=CC(C)(C)O2,87% (active)
3,O=C(NC(N1CCN(c2cc3c(cc2F)c(=O)c(C(=O)O)cn3C2CC2)CC1)(C(F)(F)F)C(F)(F)F)c1ccccc1,90% (active)
4,Fc1cc(F)c(F)c(S)c1F,98% (active)
5,COc1ccc2cc3c4cc5c(cc4cc[n+]3cc2c1OC)OCO5,97% (active)
6,CCCCCCCCNCCCCCCCC,99% (active)
7,Nc1cc(Cl)ccc1Nc1ccccc1,68%
8,O=C(/C(=C/c1ccc(O)cc1)c1ccccc1)c1ccccc1,93% (active)
9,O=Cc1ccccc1C=O,73% (active)
10,C1=CCN([B-](c2ccccc2)[C+]2CCCCC2)C=C1,98% (active)
11,CC/C(=C(\c1ccccc1)c1ccc(OCC[N+](C)(C)C)cc1)c1ccccc1,99% (active)
12,O=S(=O)(c1cccc(C(F)(F)F)c1)N1c2ccccc2-n2cccc2C1c1cccnc1 (configuration not stated),91% (active)
13,Nc1ccc2c(c1)C(=O)c1c(F)cccc1-2,97% (active)
14,CN(C)/C(=N/C(=S)Nc1ccccc1)SCc1ccccc1,12%
15,CCN(CC)C(=S)N/N=C(\C)c1ccccc1O,99% (active)
16,CC(C)OC(=O)NNc1cc(Cl)ccc1Cl,66%
17,CC(C)CCC[C@@H](C)[C@H]1CC[C@H]2[C@@H]3CC[C@H]4C[C@H](N)CC[C@]4(C)[C@H]3CC[C@]12C,-6%
18,O=C1c2ccccc2-c2ccc(N=Cc3ccccc3)cc21,96% (active)
